This is part of a sample that, as a whole, favours compounds with a hit. Of some 83,000 tested, about 20% had one in any assay.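 Method: cells in 96-well plates; compound added at one concentration; 48 h incubation; percent growth measured; values under 10 scored active.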 A number with no mark means an inactive call. Active and inactive are the calls of the source.

Test systems include SR leukemia; RPMI-8226 leukemia; OVCAR-8 ovarian; OVCAR-5 ovarian; OVCAR-4 ovarian; SK-OV-3 ovarian; IGROV1 ovarian; OVCAR-3 ovarian; HS 578T breast; NCI/ADR-RES ovarian; T-47D breast; BT-549 breast; MDA-MB-435 melanoma; SW-620 colon; MCF7 breast; HCT-116 colon; KM12 colon; HCC-2998 colon.
Holding throughout (assay): NCI-60 one-dose screen, 48 h (100 = growth as untreated, 0 = no growth, -100 = all killed)
Common to all, as to conditions: 10 µM unless noted

Take `Cc1ccn2c(-c3csc(Nc4cccc(O)c4)n3)c(C)nc2c1`: the growth in the test on SR leukemia was -24.8% (active); in the test on RPMI-8226 leukemia, -4.74% (active); with OVCAR-8 ovarian, 40.1%; in the test with OVCAR-5 ovarian, 38.5%; in the test on OVCAR-4 ovarian, 36.7%; in the test on SK-OV-3 ovarian, -25.2% (active). Also, the growth in the test on IGROV1 ovarian is 14.1%; in the test on OVCAR-3 ovarian, -14% (active); in the test with HS 578T breast, 19.2%; in the test with NCI/ADR-RES ovarian it was 14.4%; in the test with T-47D breast, 34%; in the test on BT-549 breast, 25%. For the same compound, the growth in the test with MDA-MB-435 melanoma is -34.6% (active); with SW-620 colon, 33.4%; with MCF7 breast, 6.08% (active); in the test on HCT-116 colon, 27.6%; with KM12 colon, 29.9%.

Take `C/C(Cc1ccc(Cl)cc1)=C(\c1ccc(OCCN2CCCCCC2)cc1)c1ccc(OC(=O)C2CCCCC2)cc1`: the growth with SR leukemia was -0.529% (active); in the test with RPMI-8226 leukemia it was 37.2%; with OVCAR-8 ovarian, 66.2%; in the test with OVCAR-5 ovarian, 73.4%; in the test with OVCAR-4 ovarian it was 80.6%; in the test on SK-OV-3 ovarian, 88.1%. In addition, the growth is 46.8% in the test with IGROV1 ovarian; 71.8% with OVCAR-3 ovarian; 56.3% in the test with HS 578T breast; 70.4% in the test with NCI/ADR-RES ovarian; 49.1% in the test with T-47D breast; 86.6% in the test with BT-549 breast. For the same compound, the growth in the test with MDA-MB-435 melanoma is 58.7%; in the test on SW-620 colon, 56.9%; with MCF7 breast, 29.6%; in the test on HCT-116 colon, 44%; with KM12 colon, 53.1%.

Regarding `Cc1ccc(/C=C2\Oc3cc(OCC(=O)c4ccc(Cl)cc4)ccc3C2=O)cc1`, the growth was 94.7% in the test with SR leukemia; 248% in the test with RPMI-8226 leukemia; 92.9% in the test on OVCAR-8 ovarian; 102% with OVCAR-5 ovarian; 119% in the test with OVCAR-4 ovarian; 115% with SK-OV-3 ovarian. Also, the growth is 57.1% in the test on IGROV1 ovarian; 94.9% with OVCAR-3 ovarian; 95.4% in the test on HS 578T breast; 102% with NCI/ADR-RES ovarian; 97.9% in the test with T-47D breast; 110% in the test with BT-549 breast. Also, the growth in the test with MDA-MB-435 melanoma was 104%; with SW-620 colon, 97.1%; in the test with HCT-116 colon it was 89.5%; in the test with HCC-2998 colon it was 92.6%; with KM12 colon, 104%.

As to `O=C1CCc2c(sc3[nH]c(=S)n(Cc4ccccc4)c(=O)c23)C1`, the growth was 15.5% with SR leukemia; 3.36% (active) in the test with RPMI-8226 leukemia; 14.3% in the test with OVCAR-8 ovarian; 9.59% (active) in the test on OVCAR-5 ovarian; 21.8% with OVCAR-4 ovarian; 22.2% in the test with SK-OV-3 ovarian. Moreover, the growth was 34.2% in the test on IGROV1 ovarian; 9.16% (active) in the test on OVCAR-3 ovarian; -3.81% (active) in the test with HS 578T breast; 4.56% (active) in the test with NCI/ADR-RES ovarian; 6.69% (active) in the test on T-47D breast; 10.6% in the test with BT-549 breast. Besides, the growth in the test with MDA-MB-435 melanoma is 15%; in the test with SW-620 colon it was 15.4%; in the test with MCF7 breast, 15.8%; in the test on HCT-116 colon, 6.51% (active); in the test with KM12 colon, 5.93% (active).

For `Cc1cc(Nc2nc(N3CCN(C)CC3)nc3ccccc23)n[nH]1`, the growth in the test with SR leukemia was 20.7%; with RPMI-8226 leukemia it was 87.2%; in the test with OVCAR-8 ovarian it was 99.6%; with OVCAR-5 ovarian it was 86.7%; in the test on OVCAR-4 ovarian, 54.5%; in the test with SK-OV-3 ovarian it was 25.5%. For the same compound, the growth in the test on IGROV1 ovarian was 35.6%; in the test with OVCAR-3 ovarian, 75.8%; in the test on HS 578T breast, 50.8%; in the test on NCI/ADR-RES ovarian it was 122%; in the test on T-47D breast, 71.2%; in the test on BT-549 breast, 76.2%. The growth in the test with MDA-MB-435 melanoma is 52.2%; with SW-620 colon it was 69.2%; in the test on MCF7 breast, 46.2%; in the test on HCT-116 colon, 50.3%; with KM12 colon it was 19%.

`CC(C)[C@H]1COC(=O)N1[C@@H]1C(=O)N([C@@H](CCC(=O)N2CCN(C3CCCC3)CC2)C(=O)N[C@@H]2CCCc3ccccc32)[C@@H]1/C=C/c1cccc(Br)c1`: the growth with SR leukemia was -18.9% (active); in the test with RPMI-8226 leukemia, 14.6%; in the test with OVCAR-8 ovarian it was 62.1%; in the test with OVCAR-5 ovarian, 88.2%; in the test on OVCAR-4 ovarian it was 53.9%; in the test with SK-OV-3 ovarian, 52.7%. For the same compound, the growth in the test with IGROV1 ovarian is 32%; in the test on OVCAR-3 ovarian, 45.1%; with HS 578T breast, 51.9%; in the test with NCI/ADR-RES ovarian, 53%; in the test on T-47D breast it was 39.9%; in the test with BT-549 breast it was 27.6%. Further, the growth was 30.2% in the test with MDA-MB-435 melanoma; 45.2% in the test with SW-620 colon; 23% in the test with MCF7 breast; 14.3% in the test on HCT-116 colon; 35.6% with KM12 colon.

Take `CC(=O)N1CC(Nc2ccc(OC(F)(F)F)cc2)=CC1=O`: the growth with SR leukemia was 25.3%; in the test on RPMI-8226 leukemia, 21.9%; with OVCAR-8 ovarian, 26.1%; in the test with OVCAR-5 ovarian, 92.6%; with OVCAR-4 ovarian, 87.2%; with SK-OV-3 ovarian, 31.3%. Besides, the growth was 50.3% with IGROV1 ovarian; 9.26% (active) in the test on OVCAR-3 ovarian; 38.9% in the test with HS 578T breast; 15.4% in the test on NCI/ADR-RES ovarian; 26.2% in the test on T-47D breast; -27.2% (active) with MDA-MB-435 melanoma. Moreover, the growth was 27.8% in the test with SW-620 colon; 11.8% with MCF7 breast; 39.2% in the test on HCT-116 colon; 60.2% in the test on HCC-2998 colon; 23.3% in the test on KM12 colon.

Values taken from PubChem BioAssay (NCI).
